Experimental data published in PubChem BioAssay AID1159580 (chemical genetic matrix, 2015).
Among all 5,500 compounds or so, about 2,000 (36%) were called active. Another 18% or so got no clear call; they are omitted. No stated cut-off is given here; in the data, active means normalized growth mostly below about 0.91 (no sharp cut-off); inconclusive means no clear call, values can overlap the other calls; inactive means mostly above about 0.92. The list shows a part of the results.

Test: chemical genetic growth profiling, strain panel (AID 1159580);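 further: tested at 20 µM; growth read once vehicle control cultures reached saturation at 30 °C; 1 = growth at the plate median or of vehicle wells; lower values mean less growth of the strain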
Conditions: growth OD

Measured: normalized growth

OC(CCN1CCCCC1)(c1ccccc1)c1ccccc1
inactive: S. cerevisiae deletion strains, locus YJR075W, strain HOC1, hits give low values 1 | S. cerevisiae deletion strains, locus YKL009W, strain mrt4, hits give low values 1.03 | S. cerevisiae deletion strains, locus YKL068W, hits give low values 1.01 | S. cerevisiae deletion strains, locus YKL085W, strain MDH1 (second series), hits give low values 1.07 | S. cerevisiae deletion strains, locus YKL085W, strain MDH1, hits give low values 1.07 | S. cerevisiae deletion strains, locus YKL160W, strain elf1, hits give low values 1.03 | S. cerevisiae deletion strains, locus YKL190W, strain CNB1, hits give low values 1.01 | S. cerevisiae deletion strains, locus YKR001C, strain vps1, hits give low values 1.01 | S. cerevisiae deletion strains, locus YKR026C, strain gcn3, hits give low values 0.993 | S. cerevisiae deletion strains, locus YKR091W, strain srl3, hits give low values 0.993 | S. cerevisiae deletion strains, locus YLL001W, strain dnm1, hits give low values 1.01 | S. cerevisiae deletion strains, locus YLL026W, hits give low values 0.983 | S. cerevisiae deletion strains, locus YLL041C, strain sdh2, hits give low values 0.994 | S. cerevisiae deletion strains, locus YLR027C, strain aat2, hits give low values 1 | S. cerevisiae deletion strains, locus YLR039C, strain RIC1, hits give low values 1.08 | S. cerevisiae deletion strains, locus YLR058C, strain SHM2, hits give low values 1.01 | S. cerevisiae deletion strains, locus YLR102C, strain apc9, hits give low values 1.01 | S. cerevisiae deletion strains, locus YLR113W, strain HOG1, hits give low values 1.05 | S. cerevisiae deletion strains, locus YLR221C, strain rsa3, hits give low values 0.966 | S. cerevisiae deletion strains, locus YLR258W, strain gsy2, hits give low values 0.965 | S. cerevisiae deletion strains, locus YLR262C, strain YPT6 (second series), hits give low values 1.02 | S. cerevisiae deletion strains, locus YLR262C, strain YPT6, hits give low values 1.1 | S. cerevisiae deletion strains, locus YLR268W, strain sec22, hits give low values 1.02 | S. cerevisiae deletion strains, locus YLR320W, strain mms22, hits give low values 0.999 | S. cerevisiae deletion strains, locus YLR330W, strain CHS5, hits give low values 1.01 | S. cerevisiae deletion strains, locus YLR342W, strain FKS1 (second series), hits give low values 1.02 | S. cerevisiae deletion strains, locus YLR342W, strain FKS1, hits give low values 0.993 | S. cerevisiae deletion strains, locus YLR357W, strain rsc2, hits give low values 0.997 | S. cerevisiae deletion strains, locus YLR370C, strain arc18, hits give low values 0.974 | S. cerevisiae deletion strains, locus YLR371W, strain rom2, hits give low values 1.01 | S. cerevisiae deletion strains, locus YLR384C, strain iki3, hits give low values 0.983 | S. cerevisiae deletion strains, locus YLR418C, strain cdc73, hits give low values 1.01 | S. cerevisiae deletion strains, locus YML016C, strain PPZ1, hits give low values 1 | S. cerevisiae deletion strains, locus YML032C, strain rad52, hits give low values 1.01 | S. cerevisiae deletion strains, locus YML120C, strain ndi1, hits give low values 0.978 | S. cerevisiae deletion strains, locus YML124C, strain tub3, hits give low values 1 | S. cerevisiae deletion strains, locus YMR058W, strain fet3, hits give low values 0.996 | S. cerevisiae deletion strains, locus YMR078C, strain ctf18, hits give low values 1.01 | S. cerevisiae deletion strains, locus YMR125W, strain sto1, hits give low values 1.01 | S. cerevisiae deletion strains, locus YMR129W, hits give low values 0.99 | S. cerevisiae deletion strains, locus YMR205C, strain PFK2, hits give low values 1.01 | S. cerevisiae deletion strains, locus YMR223W, strain ubp8, hits give low values 1.01 | S. cerevisiae deletion strains, locus YMR231W, strain pep5, hits give low values 0.995 | S. cerevisiae deletion strains, locus YMR307W, strain GAS1, hits give low values 1.08 | S. cerevisiae deletion strains, locus YNL067W, strain RPL9B, hits give low values 1.02 | S. cerevisiae deletion strains, locus YNL071W, strain lat1, hits give low values 0.993 | S. cerevisiae deletion strains, locus YNL153C, strain GIM3, hits give low values 0.998 | S. cerevisiae deletion strains, locus YNL183C, strain NPR1, hits give low values 0.971 | S. cerevisiae deletion strains, locus YNL209W, strain ssb2, hits give low values 0.987 | S. cerevisiae deletion strains, locus YNL233W, strain BNI4, hits give low values 1.01 | S. cerevisiae deletion strains, locus YNL248C, strain rpa49, hits give low values 1.06 | S. cerevisiae deletion strains, locus YNL250W, strain rad50, hits give low values 1 | S. cerevisiae deletion strains, locus YNL271C, strain bni1, hits give low values 1.02 | S. cerevisiae deletion strains, locus YNL298W, strain CLA4, hits give low values 1.02 | S. cerevisiae deletion strains, locus YNL307C, strain MCK1, hits give low values 1.02 | S. cerevisiae deletion strains, locus YNL322C, strain KRE1 (second series), hits give low values 0.987 | S. cerevisiae deletion strains, locus YNL322C, strain KRE1, hits give low values 1.01 | S. cerevisiae deletion strains, locus YNR049C, strain mso1, hits give low values 0.997 | S. cerevisiae deletion strains, locus YNR052C, strain pop2, hits give low values 1.02 | S. cerevisiae deletion strains, locus YOL006C, strain TOP1, hits give low values 0.958 | S. cerevisiae deletion strains, locus YOL012C, strain htz1 0.814 | S. cerevisiae deletion strains, locus YOL147C, strain pex11, hits give low values 1 | S. cerevisiae deletion strains, locus YOR001W, strain rrp6, hits give low values 0.992 | S. cerevisiae deletion strains, locus YOR061W, strain CKA2, hits give low values 1 | S. cerevisiae deletion strains, locus YOR069W, strain VPS5, hits give low values 1 | S. cerevisiae deletion strains, locus YOR070C, strain gyp1, hits give low values 0.989 | S. cerevisiae deletion strains, locus YOR080W, strain dia2, hits give low values 0.984 | S. cerevisiae deletion strains, locus YOR083W, strain WHI5, hits give low values 1.03 | S. cerevisiae deletion strains, locus YOR106W, strain vam3, hits give low values 1.01 | S. cerevisiae deletion strains, locus YOR136W, strain idh2, hits give low values 1.01 | S. cerevisiae deletion strains, locus YOR144C, strain elg1, hits give low values 1 | S. cerevisiae deletion strains, locus YOR184W, strain ser1, hits give low values 1.02 | S. cerevisiae deletion strains, locus YOR231W, strain MKK1, hits give low values 1.07 | S. cerevisiae deletion strains, locus YOR265W, strain rbl2, hits give low values 0.989 | S. cerevisiae deletion strains, locus YOR270C, strain vph1, hits give low values 0.955 | S. cerevisiae deletion strains, locus YOR290C, strain snf2, hits give low values 1 | S. cerevisiae deletion strains, locus YOR316C, strain cot1, hits give low values 1.02 | S. cerevisiae deletion strains, locus YPL051W, strain arl3, hits give low values 1.06 | S. cerevisiae deletion strains, locus YPL055C, strain LGE1, hits give low values 1.02 | S. cerevisiae deletion strains, locus YPL078C, strain atp4, hits give low values 1.03 | S. cerevisiae deletion strains, locus YPL106C, strain sse1, hits give low values 0.966 | S. cerevisiae deletion strains, locus YPL240C, strain hsp82, hits give low values 0.984 | S. cerevisiae deletion strains, locus YPL241C, strain CIN2, hits give low values 1 | S. cerevisiae deletion strains, locus YPL256C, strain CLN2, hits give low values 1.04 | S. cerevisiae deletion strains, locus YPR119W, strain clb2, hits give low values 1.01 | S. cerevisiae deletion strains, locus YPR141C, strain kar3, hits give low values 1.01 | S. cerevisiae deletion strains, locus YPR163C, strain tif3, hits give low values 1.02 | S. cerevisiae deletion strains, locus YPR167C, strain met16, hits give low values 1.02 | S. cerevisiae deletion strains, strain wtn01, hits give low values 1.01 | S. cerevisiae strains, strain wild type, hits give low values 1.01
